Screening results as filed in PubChem BioAssay.
Compounds with a hit are over-represented: about 4.7% of the library has one in this group of screens.
TWEAK Fn14 block – blocks TWEAK-Fn14 interaction in a reporter cell assay; TWEAK-stimulated Fn14 reporter cells, luciferase luminescence, 8 h; inhibition, % at 10 µM; actives 2% (n = 360,000); AID 1159606; in the data active means inhibition above about 50%
TROY signal inh – inhibitors of TROY-dependent NF-kB signaling | Q293 LMP1-TROYcd NF-kB luciferase reporter, 4 h | inhibition, % at 10 µM | actives 0.98% (n = 360,000) | AID 1347056;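 active means compounds whose plate-normalised and pattern-corrected inhibition of the luciferase reporter signal at the single screening dose is 50% or more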
HSF1 activator – increases HSF-1 driven luciferase reporter signal; NIH3T3-HGL HSF-1 luciferase reporter, MG132, 8 h; 100% = twice DMSO control signal; AID 504408; activation, % at 9 µM; actives 1.7% (n = 300,000);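 active means mean replicate activation of at least 50% with a set share of replicates each reaching 50%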;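 further: 0% = median of the neutral control wells and 100% = twice that signal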
HSP90 refold inh – HSP90 refolding inhibition in rabbit reticulocyte lysate; luciferase refolding luminescence, 3 h; inhibition, % at 5.6 µM; actives 0.91% (n = 290,000); AID 1789;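 active means inhibition above the screen-wide mean plus 3 SD, computed separately per campaign, cut at about 16% in these data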;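 further: 0% = DMSO wells and 100% = 60 µM geldanamycin wells; inhibitors lower the luminescence because luciferase stays unfolded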
HSF1 inhib – HSF1 inhibition; NIH3T3-HGL HSE-luciferase, MG132-induced, luminescence 8 h; hits give low values; activity change, negative = inhibition, % at 7.5 µM (by protocol); actives 0.77% (n = 300,000);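 active means more than half of replicate wells show activity change below -50%, luminescence cut by over half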;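 further: luciferase reports HSF-1 transcriptional activity via heat shock element; 0% = median of DMSO wells and -100% = zero luminescence signal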
LMP1 NFkB inh – Epstein-Barr LMP1 NF-kappaB reporter inhibition; LMP1-induced NF-kappaB luciferase reporter cells, luminescence; inhibition, % at 12.5 µM; actives 0.69% (n = 350,000); AID 504558; in the data active means inhibition above about 41%;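 further: 0% = neutral control wells and 100% = reference inhibitor control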
* hit, by the source's call; ? = inconclusive; . = not tested or not shown.

SMILES	TWEAK Fn14 block	TROY signal inh	HSF1 activator	HSP90 refold inh	HSF1 inhib	LMP1 NFkB inh
CC1(C(=O)Nc2nccs2)CCN1C(=O)CC(c1ccccc1)c1ccccc1 (stereo not given)	-1	13	.	.	.	.
CCC(CC)C(=O)Nc1ccc(Sc2ccc([N+](=O)[O-])cc2)cc1	41	55*	-8	-1	-4	0
Cc1cc(C(=O)Nc2nnc(C3CCCCC3)s2)no1	-18	-40	4	-1	3	-5
Cc1nn(CCc2nn[nH]n2)c2nc(-c3ccc(Br)cc3)cc(C(F)(F)F)c12	32	53*	8	-3	1	-8
CCOC1=C2[C@@H](CN(S(=O)(=O)c3ccc(C)cc3)[C@H]2c2ccccc2Cl)[C@H]2C(=O)N(Cc3ccccc3)C(=O)[C@H]2C1	10	21	.	.	.	.
Cc1cc(N2CCC(C)CC2)c(F)cc1[N+](=O)[O-]	-6	-2	9	-2	-3	6
COc1ccc(Oc2ccc(N/C=C/C(=O)C(C)(C)C)cc2)cc1	1	-48	22	2	14	-11
C(=NN1CCCCCC1)c1ccc2ccccc2n1	104*	87*	.	.	.	84*
Cn1cc(C(=O)N/N=C/c2c(O)ccc3ccccc23)ccc1=O	-5	6	-7	-8	-2	62*
CN(C)c1ccc(CNC(=O)C2Cc3c(-c4cccc(C(N)=O)c4)ccnc3O2)cc1 (stereo not given)	-3	-7	.	.	.	.
CC1CN(C(=O)COC(=O)c2cncc(Br)c2)CC(C)O1 (stereo not given)	-17	-3	.	.	.	-4
N#Cc1c(NC(=O)CSc2ncn[nH]2)sc2c1CCCCC2	75*	46	-37	10	-24	36
CCCCNC(=O)C1(C)CCC(=O)N1CCc1c[nH]c2ccccc12 (stereo not given)	2	-17	.	.	.	.
Cc1ccc(C(=O)N/N=C/c2c(O)ccc3ccccc23)cn1	9	-10	-23	-11	-9	65*
O=c1c2ccccc2cnn1CCOc1cccc(Br)c1	-32	-25	94*	-2	55	1
COc1ccc(-c2ccc3nncn3c2)cn1	-5	-14	.	.	.	.
C[C@H](CO)N1C[C@H](C)[C@@H](CN(C)S(=O)(=O)c2cccs2)OCc2cnnn2CCCC1=O	0	12	.	.	.	-3
COc1ccccc1-c1nc(C(=O)NCC2CCCO2)cc2c1[nH]c1ccccc12 (stereo not given)	24	3	10	2	4	-14
Cc1cc(C)n2c(SC(C)C(=O)NC3(C#N)CCCCC3)nnc2n1 (stereo not given)	67*	3	.	.	.	-4
CCN(CC)C(=O)C1=C(C)N(Cc2ccc(OC)cc2)C(=O)C(CC(=O)NCCN2CCOCC2)C1 (stereo not given)	8	-13	.	.	.	-1
CCN(Cc1ccccc1)S(=O)(=O)c1ccc(F)cc1	12	-8	-67	0	-62*	-2
O=C(c1ccccc1Cl)N1N=C(c2ccc(Br)cc2)CC1c1nc2ccccc2[nH]1 (stereo not given)	19	61*	33	-5	-2	-7
S=c1[nH]nc(C2CCCCC2)n1/N=C/c1ccncc1	82*	14	-47	0	-42	48*
N#Cc1cccc(NC(=O)COC(=O)c2cc(S(=O)(=O)Nc3ccccc3Cl)ccc2O)c1	-9	48	.	.	.	-4
NS(=O)(=O)c1ccc(CCNC(=O)CNC(=O)c2ccccc2Br)cc1	51*	1	23	-4	1	1
SMILES	TWEAK Fn14 block	TROY signal inh	HSF1 activator	HSP90 refold inh	HSF1 inhib	LMP1 NFkB inh
CCc1cccc(NC(=O)C2CCCN(S(=O)(=O)c3cccs3)C2)c1 (stereo not given)	44	17	-79	1	-73*	-2
COc1ccc(C(=O)N2CCCc3ccccc32)cc1Br	-9	19	5	1	0	8
CCOC(=O)C1=NN(C(=O)COc2ccccc2)C(O)(c2ccc(Br)cc2)C1 (stereo not given)	-2	5	290*	-8	212	1
CC(=O)Oc1ccc(C(=O)Cc2ccc3ccccc3n2)c(O)c1C	-14	-39	76*	5	47	-5
O=C1CC(C(=O)N2CCCc3ccccc32)CN1c1ccc(F)cc1 (stereo not given)	61*	49	6	-1	0	-4
CC(C)(C)OC(=O)N[C@@H](Cc1ccccc1)c1nnc(S(=O)(=O)Cc2cccc(F)c2)o1	.	.	24	1	12	.
CN(C)c1ccnc2sc(C(N)=O)c(N)c12	29	-21	-20	10	-2	56*
Cc1ccccc1CSc1nnc(-c2ccco2)n1Cc1ccco1	-12	-17	117*	2	96	-9
COc1cc(OC)cc(C(=O)N2CCCc3ccccc32)c1	52*	41	-8	6	-6	10
Cc1ccc(NC(=O)Nc2nnc(CSCCOc3ccc(Cl)cc3)s2)cc1	10	13	-2	-1	9	-3
Cc1ccc(-c2nc(-c3ccccc3)no2)cc1	62*	47	-20	-2	-14	-14
C=C1C(=O)C=C2CN(C(=O)c3ccccc3)[C@@](Cc3ccc(F)cc3)(C(=O)OC)[C@@H]12	105*	81*	?	18*	40	94*
O=C(O)c1c(Cl)cccc1Nc1ccccc1	5	6	.	.	.	.
COc1ccc(-c2nc(CS(=O)CC(=O)NCc3ccco3)c(C)o2)cc1 (stereo not given)	26	7	-11	-2	-1	-5
